PubChem BioAssay AID1822 (The Scripps Research Institute Molecular Screening Center, 2009)
About 3,500 (1.2%) of roughly 290,000 compounds were called active. Only a selection was taken, and actives are over-represented in it overall. Values without a mark were called inactive.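 The calls were made as follows: active = inhibition above the campaign mean inhibition over all tested compounds plus 3 SD (cut at about 28% in these data); inactive = the rest.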

tested on: M18 aspartyl aminopeptidase (Plasmodium falciparum 3D7); assay: inhibition of P. falciparum M18 aminopeptidase – biochemical, QFRET, recombinant enzyme, primary screen (AID 1822); conditions: recombinant PfM18AAP, H-Glu-NHMec fluorogenic cleavage; at 7.35 µM; stronger effect = higher value;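 also: 0% = plate median of test compound wells and 100% = 2 mM ZnCl2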

SMILES	inhibition
CCc1ccc(NC(=O)N2CCc3ccccc3C2)cc1	-1.34%
O=C(C[n+]1ccc2c(c1)nnn2-c1ccccc1)c1ccc(Cl)cc1	0%
Cn1cccc1C(=O)N1CCc2ccccc2C1	-5%
CN(Cc1ccccc1)C(=O)CSc1nc2ccccc2[nH]1	7.79%
CN(C(=O)CC1C(=O)NCCN1Cc1ccc(F)cc1Cl)C1CCCCC1 (stereo unspecified)	-5.56%
COc1ccc(CCNC(=O)c2ccc(CS(=O)(=O)c3ccc(Br)cc3)o2)cc1OC	-0.17%
O=c1c2ccccc2ncn1/N=C/c1ccccc1	1.08%
CC(C)CNC(=O)C(=O)NCC(c1ccc2c(c1)OCO2)N1CCOCC1 (stereo unspecified)	-5.45%
Cc1ccc2c(c1)c1ncn(Cc3ccc(F)cc3)c(=O)c1n2C	-2.55%
CC1CCN(C(=O)/C(=C\c2ccccc2)NC(=O)c2ccccc2)CC1	-0.48%
O=C(c1ccc(Cl)c(S(=O)(=O)N2CCCCC2)c1)N1CCCCCC1	-4.84%
O=C(Cc1ccccc1)Nc1c(C(=O)N2CCCCCC2)cnn1-c1ccccc1	5.1%
O=C(Nc1ccc(C(=O)N2CCOCC2)cc1)Nc1cccc(C(F)(F)F)c1	-2.75%
CCOCCCNC(=O)c1ccc(CS(=O)(=O)c2cccc(C(F)(F)F)c2)o1	78.5% (active)
CCCc1cc(=O)oc2c(C)c(OCC(=O)N3CCC(C(=O)O)CC3)ccc12	5.91%
CN(C(=O)CC1C(=O)NCCN1Cc1ccc2ccccc2c1)C1CCOCC1 (stereo unspecified)	9.14%
Cc1ccc(S(=O)(=O)CC(=O)NC(C)c2ccccc2)cc1 (stereo unspecified)	-6.39%
COc1cc(S(=O)(=O)Nc2ncn[nH]2)ccc1Cl	51.4% (active)
C=CCc1c(C)nc2cc(-c3ccccc3)[nH]n2c1=O	-0.1%
O=C(O)CCn1c(O)c(C=C2N=c3ccccc3=N2)sc1=S	37.6% (active)
Cc1ccc(-n2c(N)c(C(=O)N3CCOCC3)sc2=S)c(C)c1	4.98%
COc1ccc(C(=O)CCC(=O)Nc2ccc(Cl)cc2)cc1	-1.71%
COc1ccc2oc(=O)cc(-c3cc4ccccc4o3)c2c1	21.1%
CC(=O)c1c(-c2ccccc2)c2ccccc2[nH]c1=O	-2.54%

SMILES	inhibition
O=c1oc2ccccc2cc1-c1cn(-c2ccccc2)c(=S)[nH]1	11.4%
CC(C)c1ccc(NC(=O)[C@@H](NC(=O)N2CC(=O)Nc3ccccc32)C(C)C)cc1	-1.48%
ONC(=Nc1ccc(Cl)cc1)c1ccccc1Cl	18.2%
COc1cccc(/C=N/Nc2cc(C)nc(-c3ccccc3O)n2)c1O	52.7% (active)
O=C1C2C3C=CC(C4CC34)C2C(=O)N1/N=C/c1ccc(-c2ccccc2[N+](=O)[O-])o1 (stereo unspecified)	-5.14%
CC(C(=O)Nc1ccc(O)c(C(=O)O)c1)N1C(=O)/C(=C/c2cccs2)SC1=S (stereo unspecified)	30.4% (active)
COc1cccc2cc(-c3cc(=O)oc4cc(C)c(O)cc34)oc12	41.3% (active)
CC(=O)c1ccc(-c2ccc(Cn3c(C)nc4cc(N)c(C)nc43)cc2)cc1	-5.95%
O=C1CSC(=S)N1c1ccc(O)cc1	8.71%
O=C(Nc1nsc(-c2ccccc2)n1)c1ccncc1	-9.47%
CCOc1ccc(-n2c(O)c(/C=N/c3ccnn3Cc3ccncc3)c3ccccc3c2=O)cc1	5.65%
CN(C)S(=O)(=O)c1ccc2oc(SCC(=O)Nc3ccccc3F)nc2c1	2.13%
COC(=O)c1cc(NS(=O)(=O)c2ccc3c(c2)c(=O)n(C)c(=O)n3C)cc(C(=O)OC)c1	7.75%
CC1CCN(S(=O)(=O)c2ccc3c(ccn3CC(=O)O)c2)CC1	4.44%
Cc1ccc(N(C(=O)c2snc(C(N)=O)c2N)C(C(=O)NCC2CCCO2)c2c[nH]c3ccccc23)cc1 (stereo unspecified)	2.71%
Cc1cccc(N2CCN(C(=O)CCS(=O)(=O)c3ccc4c(c3)NC(=O)C(C)S4)CC2)c1C (stereo unspecified)	-6.34%
CC1CC(C)CN(CCCNC(=O)c2csc3c2CCCCC3)C1 (stereo unspecified)	-10.4%
CCOc1ccc(C2C(C#N)=C(N)N(N(C)C)C3=C2C(=O)CCC3)cc1 (stereo unspecified)	8.27%
Cc1ccc(Nc2nnc(SCC(=O)c3cc4ccccc4o3)s2)cc1C	6.69%
O=C(Oc1ccccc1C(=S)N1CCCCC1)c1cc([N+](=O)[O-])cc([N+](=O)[O-])c1	13.9%
CN(C)[C@@H]1C(=O)C(C(N)=O)=C(O)[C@@]2(O)C(=O)C3=C(O)c4c(O)ccc(Cl)c4[C@@H](O)[C@H]3C[C@@H]12	37% (active)
O=c1[nH]c2ccccc2n2c(-c3ccccc3)nnc12	33.2% (active)
Cc1ccc(-n2c(C)nnc2SCC(=O)NC2CC2)cc1	6.7%
Cc1ccc(Cn2c(SCC(=O)N/N=C/c3ccccc3OCC(=O)O)nc3ccccc32)cc1	5.43%

SMILES	inhibition
CCOC(=O)[C@@H]1[C@H]2COc3cc(OC)ccc3[C@@H]2N2C(=O)N(c3cccc(C)c3)C(=O)[C@@]12C	-13.2%
O=C(CN1CCN(c2ccc(O)cc2)CC1)Nc1cc(S(=O)(=O)N2CCOCC2)ccc1Cl	30.2% (active)
COc1ccc(-c2csc(Cc3nc(O)cs3)n2)cc1	8.2%
Cc1onc(-c2ccccc2)c1C(=O)NNC(=S)NC(=O)c1ccc(F)cc1	38.2% (active)
Cc1csc(=Nc2ccccc2)n1CCO	2.31%
O=C(Nc1ccccc1)Nc1nnc(COc2ccccc2F)s1	-2.7%
N#Cc1ccc(CSc2ncccn2)cc1	0.4%
COC(=O)c1c(NC(=O)C2CC(C)=C(C)CC2C(=O)O)sc2c1CCCCC2 (stereo unspecified)	-0.05%
O=C(CN1CCCC1)Nc1sc2c(c1C(=O)Nc1ccccc1)CCCC2	7.15%
O=C(NC1Cc2ccccc2C1)c1cc(COc2cccc(C(F)(F)F)c2)on1	0.88%
COc1ccc(/C=N/Nc2nc3ccccc3o2)cc1OC	56.5% (active)
Cc1ccc(NC(=O)CSc2sc3c(O)cc(=O)[nH]c3c2C#N)cc1C	9.88%
C/C(=N\NC(=O)c1ccoc1C)c1ccccc1O	31.6% (active)
Cc1cc2nc3c(=O)n(Cc4ccccc4)c(=O)[nH]c3nc2cc1N	33.3% (active)
Oc1cccc(/C=N/Nc2ccc(Cl)nn2)c1O	60.9% (active)
Cc1ccc(N(C(=O)CNC(=O)c2ccco2)C(C(=O)NC2CCCC2)c2ccncc2)cc1 (stereo unspecified)	0.63%
Oc1ccc(N=Cc2sc3ccccc3c2Cl)cc1	21.1%
Oc1ccc(-c2onc3ccc(Cl)cc23)cc1	1.68%
Cc1cccc(NC(=O)N2CCCCCC2)c1C	-13.5%
Cc1cccc(-n2c(N)c(C(=O)N3CCN(C)CC3)sc2=S)c1	13.6%
COc1ccccc1-c1nnc(SCC(=O)Nc2ccccc2)o1	17.1%
Cc1nc([N+](=O)[O-])nn1C12CC3CC(CC(Br)(C3)C1)C2	13.9%
O=C(NNS(=O)(=O)c1ccc(F)cc1)C1CCCCC1	-0.96%
Cc1cc(OC(=O)c2ccccc2Cl)ccc1N1C(=O)CCC1=O	3.74%

SMILES	inhibition
COc1ccc(C(=O)Nc2c(N)nc(SCC(=O)Nc3ccc(C(C)=O)cc3)[nH]c2=O)cc1	7.68%
CCOC(=O)c1c(N)sc2c1CCCC2=O	13.3%
COc1cc(CNCc2ccc3c(c2)OCO3)c([N+](=O)[O-])cc1OC	13.5%
CC(C)(C)NC(=O)C(c1ccncc1)N(C(=O)CNC(=O)c1ccco1)c1ccc2c(c1)OCO2 (stereo unspecified)	35% (active)
CCCc1nnc(NC(=O)CCC(=O)N2CCN(S(=O)(=O)c3ccc(OC)cc3)CC2)s1	3.89%
Cc1ccnc(-n2sc3ccccc3c2=O)n1	42% (active)
Cc1cc(NC(=O)CSc2nc(=O)cc(N)n2-c2ccc(F)cc2)no1	2.27%
Cc1cccc([C@@H]2[C@@H]3C(=O)N(Cc4ccccc4)C(=O)[C@@H]3[C@]3(C)C(=O)N(c4ccc(Br)cc4)C(=O)N23)c1	-12%
CC(C)c1c(C(=O)N/N=C/c2ccccc2C(=O)O)nnn1-c1nonc1N	2.33%
CCOc1ccc(C2C3=C(CCCC3=O)N(CC(=O)O)C3=C2C(=O)CCC3)cc1	32.6% (active)
COC(=O)c1ccc(NC(=O)CSc2nc(N)c(NC(=O)c3ccc(Br)o3)c(=O)[nH]2)cc1	0.86%
COc1ccccc1C(=O)Nn1cnnc1	18.1%
COc1cc(NC(=S)N2CCCC(C)C2)cc(OC)c1OC (stereo unspecified)	16.2%
COc1ccc(N2CCN(C(=S)Nc3ccc(S(N)(=O)=O)cc3)CC2)cc1	46.7% (active)
CCn1c(CSCc2c(Cl)cccc2Cl)n[nH]c1=S	14.7%
C[C@H](C(=O)CC(=O)OC(C)(C)C)[C@H](O)c1ccc(C(F)(F)F)cc1	2.4%
CCC(C)NC(=O)C1c2ccccc2Oc2ccccc21 (stereo unspecified)	-7.47%
CC(=O)Nc1ccc(Nc2c3ccccc3nc3ccccc23)cc1	4.35%
CCOc1ccccc1NC(=O)NC1CCCCCCC1	-2.13%
COc1ccccc1CNC(=O)c1ccc(CS(=O)(=O)c2ccccc2)o1	-0.58%
O=C(Nc1ccc2sc3ccccc3c(=O)c2c1)c1ccccc1Cl	3.74%
Cn1c(SCC(=O)N/N=C/c2ccc(O)c(O)c2)nc2ccccc21	61.1% (active)
CCN(CC)S(=O)(=O)c1cc([N+](=O)[O-])ccc1NNC(=O)Nc1ccccc1	48.1% (active)
CC(=O)c1ccc(NC(=O)Nc2ccc([N+](=O)[O-])cc2C)cc1	-10.5%
